# Assay results: the supplement of paper PMC3484114
# “And” between values parts separate entries of the source, which are not always exact repeats. Identical values can stand only once. ± gives the standard deviation.
# Test system: OVCAR-3-derived ovarian cancer stem-like cells (spheroids)
# Assay: cell growth relative to untreated control; higher = more growth (less inhibition)
# Conditions: 2.29 µM; 96 h
# Summary of the method: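 OVCAR-3 spheroid-derived stem-like cells were trypsin-dissociated, seeded at 50,000 cells/mL in stem cell medium in ultra-low attachment 96-well plates and preincubated 24 h. Compounds were then added at 2.29 uM for 96 h at 37°C, 5% CO2, in 4 replicate wells. Viability was read as TOX8 resazurin fluorescence (ex 560/em 590 nm) after 4 h. Percent growth was calculated relative to untreated wells after blank subtraction and Grubbs outlier removal.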
row,SMILES,cell growth
1,Cc1cc(Cl)cc2c1NC(=O)C2(O)C(C(=O)c1ccccc1)c1ccccc1 (centres undefined),94.9 ± 12%
2,Cc1nc(-c2cccnc2)sc1C(=O)/C=C/c1ccc(Cl)cc1Cl,114 ± 34%
3,O=C(NCCCCCCCCNC(=O)c1cccc2ccccc12)c1cccc2ccccc12,80.8 ± 18%
4,Nc1ccc2cc3ccc(N)cc3nc2c1,25.8 ± 6.4%
5,O=S(=O)(O)SC/C=C/CSS(=O)(=O)O,143 ± 16%
6,O=C(Nc1cccc(C(F)(F)F)c1)C(=O)C(C(=O)c1ccc(Cl)c(Cl)c1)C1OC(=O)c2ccccc21 (centres undefined),102 ± 20%
7,CCN(CC)CCNc1ccc(C)c2sc3ccccc3c(=O)c12,77.7 ± 26%
8,CC(=O)NC(CC(C)C)C(=O)NC(Cc1ccccc1)C(=O)CCl (centres undefined),88.6 ± 12%
9,CN(C)c1ccc(/C=C/C(=O)[O-])cc1.CN(C)c1ccc(/C=C/C(=O)[O-])cc1.[Cu+2],97.6 ± 39%
10,N#CC(C#N)=Cc1ccc(Oc2ccccc2)cc1,86.2 ± 51%
11,O=c1[nH]c(=O)n(C2OC(CO)C(O)C2O)cc1F (centres undefined),19.2 ± 4.6%
12,CN1CCN(CN2C(=O)C3C4C=CC(C3C2=O)C2C3C(=O)N(CN5CCN(C)CC5)C(=O)C3C42)CC1 (centres undefined),91.4 ± 32%
13,CCOC(=O)C(C)NC(=O)N(C)C12CC3CC(CC(C3)C1)C2 (centres undefined),8 ± 3.5%
14,O=C(CC(O)(C(F)(F)F)C(F)(F)Cl)CC(O)(C(F)(F)F)C(F)(F)Cl (centres undefined),66.8 ± 21%
15,CC(=O)c1ccc(Oc2ccc(/C(C)=N/N=C(N)N)cc2)cc1,32.4 ± 7.5%
16,CC(C)(C)c1ccc(O)c(CN(Cc2cc(C(C)(C)C)ccc2O)C2CCCCC2)c1,145 ± 56%
17,O=C1C(C(O)(C(F)(F)F)C(F)(F)F)CCC1C(O)(C(F)(F)F)C(F)(F)F (centres undefined),104 ± 18%
18,CC1CCCC(C(=O)/C(=C/c2cccc(Cl)c2)C(=O)C(=O)O)C1 (centres undefined),93.9 ± 27%
19,C=C1C(=O)C2=CC1CCC(=O)C1(C)CCC(OC(C)=O)C(C)(C)C1CC2O (centres undefined),30.4 ± 11%
20,Cc1c2ccncc2cc2c1[nH]c1ccccc12,101 ± 20%

row,SMILES,cell growth
1,CC(C)C(C)C=CC(C)C1CCC2C3=CC=C4CC(O)CCC4(C)C3CCC21C (centres undefined),97.6 ± 23%
2,O=C(O)c1ccc(Nc2c3ccccc3nc3ccccc23)cc1,98 ± 12%
3,N#Cc1ccccc1NC(=O)C(=O)C(C(=O)c1ccccc1F)C1OC(=O)c2ccccc21 (centres undefined),98.8 ± 24%
4,O=[N+]([O-])c1cccc2nc3ccccc3c(NCCCNc3c4ccccc4nc4cccc([N+](=O)[O-])c34)c12,10.8 ± 2.9%
5,COC(=O)C(=O)C(C(=O)C(=O)Nc1cc(C)ccc1C)c1nc2ccc(C(=O)c3ccccc3)cc2[nH]c1=O (centres undefined),91.5 ± 15%
6,Cc1c(C(=O)C/C(=N\O)C(=O)Nc2cc(Cl)c(Cl)cc2Cl)[n+](=O)c2ccccc2n1[O-],68.5 ± 17%
7,Nc1nc2n[nH]nc2c(=O)[nH]1,91.6 ± 14%
8,O=[N+]([O-])c1ccc(-c2cn(-c3ccc(Cl)cc3)cn2)cc1,106 ± 23%
9,OCCNCCN1CCN(CCCN2c3ccccc3Sc3ccc(C(F)(F)F)cc32)CC1,126 ± 42%
10,[Mo],97% and 106%
11,CN(C)CCN1C(=O)c2cccc3cc(N)cc(c23)C1=O,60.2 ± 11%
12,CCOC(=O)c1sc2[n+](c1C)C(=O)/C(=C/c1ccc([N+](=O)[O-])cc1)S2,94.2 ± 27%
13,CSc1ccc(NC(=O)CCl)cc1,80.8 ± 14%
14,CCOC(=O)/N=C(\N)SCc1ccccc1,78.4 ± 11%
15,CC1(C)NC(=O)N(CCCCCCN2C(=O)NC(C)(C)C2=O)C1=O,85.8 ± 22%
16,CC1=C(C(=O)NCc2ccccc2)C(c2ccccc2O)C(C(=O)NCc2ccccc2)=C(C)N1,76.9 ± 12%
17,O=[N+]([O-])c1ccc2oc(=Nc3ccccc3)c(Nc3ccccc3)nc2c1,101 ± 11%
18,O=C(CC(=O)c1ccccc1)CC(O)(c1ccccc1)c1ccccc1,124 ± 18%
19,CCN(CC)CCCC(C)Nc1c2ccc(Cl)cc2nc2ccc(OC)cc12 (centres undefined),37.6 ± 6.1%
